Laboratory results from PubChem BioAssay AID602261 (Sanford-Burnham Center for Chemical Genomics, 2012).
Several values for one entry are separate records, joined by “and”; a condition that tells them apart may be missing. Equal entries are not always repeated. Among all 360,000 compounds or so, about 2,400 (0.67%) were called active.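 The calls were made as follows: active = compounds whose normalised, plate-corrected inhibition of enzyme fluorescence in the single-dose primary screen is 50% or more; inactive = the rest.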 Many of the other results were omitted from the sample, so actives are more common in it than they were.

Each compound was assayed against Fatty acid synthase (Homo sapiens) (UniProt P49327) (assay: inhibition of human FAS-TE enzyme activity – biochemical, fluorescence intensity, uHTS, primary screen (AID 602261;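 also: 0% = DMSO with enzyme and 100% = substrate without enzyme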)). Conditions: recombinant FAS-TE, OMFH fluorogenic substrate, fluorescence endpoint; at 15 µM; stronger effect = higher value.
Fatty acid synthase (Homo sapiens), sequence (P49327 whole entry, looked up): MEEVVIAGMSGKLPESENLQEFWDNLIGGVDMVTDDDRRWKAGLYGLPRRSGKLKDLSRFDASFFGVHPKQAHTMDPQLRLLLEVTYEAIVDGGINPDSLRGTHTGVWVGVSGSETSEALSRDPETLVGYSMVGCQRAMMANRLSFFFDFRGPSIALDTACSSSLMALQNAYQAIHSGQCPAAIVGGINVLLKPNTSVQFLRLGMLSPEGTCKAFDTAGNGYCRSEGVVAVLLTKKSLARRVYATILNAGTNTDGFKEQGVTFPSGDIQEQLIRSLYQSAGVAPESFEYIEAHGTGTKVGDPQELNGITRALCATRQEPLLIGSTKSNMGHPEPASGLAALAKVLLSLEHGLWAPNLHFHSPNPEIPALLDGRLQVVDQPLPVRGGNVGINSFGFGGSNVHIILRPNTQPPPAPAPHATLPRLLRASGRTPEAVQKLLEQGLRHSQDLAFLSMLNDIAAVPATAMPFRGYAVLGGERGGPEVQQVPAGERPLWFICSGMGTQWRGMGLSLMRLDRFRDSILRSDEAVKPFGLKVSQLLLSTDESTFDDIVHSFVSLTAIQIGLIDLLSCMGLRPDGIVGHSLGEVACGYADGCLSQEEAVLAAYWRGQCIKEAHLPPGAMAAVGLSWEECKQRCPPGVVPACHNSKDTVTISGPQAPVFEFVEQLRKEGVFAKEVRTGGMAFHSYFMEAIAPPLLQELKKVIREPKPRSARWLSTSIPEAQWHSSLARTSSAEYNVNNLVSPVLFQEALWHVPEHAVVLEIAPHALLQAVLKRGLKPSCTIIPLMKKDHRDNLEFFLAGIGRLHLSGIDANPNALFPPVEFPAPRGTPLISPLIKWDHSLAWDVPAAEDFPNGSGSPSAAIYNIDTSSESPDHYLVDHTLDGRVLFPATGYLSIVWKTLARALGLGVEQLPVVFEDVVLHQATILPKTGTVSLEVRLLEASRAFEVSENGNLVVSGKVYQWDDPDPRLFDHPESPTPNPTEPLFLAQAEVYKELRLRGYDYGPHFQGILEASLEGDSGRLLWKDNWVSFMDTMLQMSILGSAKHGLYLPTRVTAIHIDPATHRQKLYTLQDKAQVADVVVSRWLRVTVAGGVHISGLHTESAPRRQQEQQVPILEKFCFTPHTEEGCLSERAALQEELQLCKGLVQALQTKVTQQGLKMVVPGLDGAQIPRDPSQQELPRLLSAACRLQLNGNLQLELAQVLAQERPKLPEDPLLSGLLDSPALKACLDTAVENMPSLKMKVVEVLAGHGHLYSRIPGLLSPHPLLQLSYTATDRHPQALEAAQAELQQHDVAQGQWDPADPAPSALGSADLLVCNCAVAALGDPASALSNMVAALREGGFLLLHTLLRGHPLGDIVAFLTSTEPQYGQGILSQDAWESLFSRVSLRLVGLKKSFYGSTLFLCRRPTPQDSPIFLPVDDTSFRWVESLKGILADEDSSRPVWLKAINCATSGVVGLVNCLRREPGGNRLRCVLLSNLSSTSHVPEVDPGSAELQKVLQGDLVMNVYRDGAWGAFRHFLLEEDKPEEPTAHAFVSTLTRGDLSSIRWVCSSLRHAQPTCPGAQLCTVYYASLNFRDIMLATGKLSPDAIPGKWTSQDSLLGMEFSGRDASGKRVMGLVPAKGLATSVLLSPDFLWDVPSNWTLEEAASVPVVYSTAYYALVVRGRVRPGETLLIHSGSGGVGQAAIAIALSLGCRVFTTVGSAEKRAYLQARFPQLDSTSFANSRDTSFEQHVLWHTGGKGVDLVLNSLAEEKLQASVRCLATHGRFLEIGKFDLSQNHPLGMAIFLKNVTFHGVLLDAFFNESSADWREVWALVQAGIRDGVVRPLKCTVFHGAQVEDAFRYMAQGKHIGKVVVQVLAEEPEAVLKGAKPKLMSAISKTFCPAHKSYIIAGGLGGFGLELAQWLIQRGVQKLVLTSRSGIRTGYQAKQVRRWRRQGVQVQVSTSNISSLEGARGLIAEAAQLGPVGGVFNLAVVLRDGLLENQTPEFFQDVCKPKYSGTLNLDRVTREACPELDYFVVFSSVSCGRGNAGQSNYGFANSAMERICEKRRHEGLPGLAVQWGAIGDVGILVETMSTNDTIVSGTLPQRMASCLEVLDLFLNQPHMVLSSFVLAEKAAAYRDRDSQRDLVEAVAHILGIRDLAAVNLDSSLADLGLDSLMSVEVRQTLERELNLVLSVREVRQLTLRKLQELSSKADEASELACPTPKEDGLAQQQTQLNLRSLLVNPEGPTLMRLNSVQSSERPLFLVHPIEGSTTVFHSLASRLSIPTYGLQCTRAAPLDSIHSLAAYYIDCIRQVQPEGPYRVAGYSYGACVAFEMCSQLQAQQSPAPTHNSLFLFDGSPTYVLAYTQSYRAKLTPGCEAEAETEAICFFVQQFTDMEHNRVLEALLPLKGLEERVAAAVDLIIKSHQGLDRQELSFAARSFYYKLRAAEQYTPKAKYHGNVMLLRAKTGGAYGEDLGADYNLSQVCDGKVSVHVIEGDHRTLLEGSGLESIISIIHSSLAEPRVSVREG

Q: How did the inhibition turn out when `COc1cccc(NC(=S)N(Cc2ccc(C)cc2)Cc2ccccn2)c1` was run?
A: 5.4% (inactive)

Q: For `COc1ccc(OC)c(S(=O)(=O)N2CCCC(C(=O)N3CCC(C(N)=O)CC3)C2)c1` (centres undefined), which inhibition is on record?
A: -9.7% (inactive)

Q: With `COc1ccc([N+](=O)[O-])cc1N(CC(O)Cn1nnc2ccccc21)S(=O)(=O)c1ccc(C)cc1` (centres undefined) as the compound, how does the inhibition read?
A: 51.1% (active)

Q: `O=C(Cc1ccc([N+](=O)[O-])cc1)NCCc1ccc2c(c1)OCO2` was tested. Which inhibition did it give?
A: 18.8% (inactive)

Q: For `Cc1cc(C)c2nc(-c3cccnc3)cc(C(=O)Nc3ccc(S(=O)(=O)Nc4onc(C)c4C)cc3)c2c1`, which inhibition is on record?
A: -0.1% (inactive)

Q: Which inhibition does the source give for `Cc1ccc(S(=O)(=O)/N=C(/NC(=S)Nc2c(C)n(C)n(-c3ccccc3)c2=O)c2ccccc2)cc1` here?
A: -4.4% (inactive)

Q: With `Cc1ccccc1CSc1nnc(-c2ccccn2)n1N` as the compound, how does the inhibition read?
A: -5.3% (inactive)

Q: `CCOC(=O)c1nnn2c1nc(N1CCN(c3ccccc3)CC1)c1ccccc12` was tested. Which inhibition did it give?
A: 19.9% (inactive)

Q: For `O=C(Cn1nnc2ccccc2c1=O)Nc1cc(C(F)(F)F)ccc1N1CCOCC1`, which inhibition is on record?
A: 5.9% (inactive)

Q: `O=C(COc1ccccc1F)NNC(=O)c1ccc(N2CCCCC2)c([N+](=O)[O-])c1` was tested. Which inhibition did it give?
A: 4.2% (inactive)

Q: `O=S(=O)(c1ccc(Cl)cc1)c1nc(-c2ccco2)oc1N1CCCCC1` was tested. Which inhibition did it give?
A: 17.9% (inactive)

Q: For `Cc1nc2c(OCc3ccc(Cl)cc3Cl)cccn2c1N(C)CC1CC1`, which inhibition is on record?
A: 57.2% (active)

Q: How did the inhibition turn out when `Cc1ccc(C)c(Cn2cnc3c(oc4ccccc43)c2=O)c1` was run?
A: 16.6% (inactive)

Q: With `COCCCN1C(=O)C(CC(=O)NCc2cccs2)CC(C(=O)N2CCOCC2)=C1C` (centres undefined) as the compound, how does the inhibition read?
A: -5.4% (inactive)

Q: How did the inhibition turn out when `COc1ccc2c(c1)[C@H]1[C@H](CO2)[C@H](c2ccccc2)[C@]2(C)C(=O)Nc3cc(F)c(F)cc3C(=O)N12` was run?
A: 71.2% (active)

Q: `COc1cc(NC(=O)C2=C(C)OCCS2)c(Cl)cc1C(=O)NCCN1CCN(C)CC1` was tested. Which inhibition did it give?
A: -10.2% (inactive)

Q: For `CCOCCOC(=O)C1=C(C)NC(=O)NC1c1ccc2c(c1)OCO2` (centres undefined), which inhibition is on record?
A: -6.1% (inactive)

Q: Which inhibition does the source give for `Cc1ccc(S(=O)(=O)Nc2ccc(F)c(S(=O)(=O)N3CCOCC3)c2)cc1` here?
A: -1% (inactive)

Q: With `COc1ccc(Br)c(Cn2c(C)c(C(=O)NCc3cccs3)sc2=O)c1` as the compound, how does the inhibition read?
A: 19.7% (inactive)

Q: `Cc1ccc(S(=O)(=O)N2CCN(C)CC2)cc1C(=O)NC1CCCCC1` was tested. Which inhibition did it give?
A: -7% (inactive)

Q: How did the inhibition turn out when `O=C1CCC/C(=N\NC(=O)NC2CCCCC2)C1` was run?
A: -1% (inactive)

Q: For `CC12C(=O)N(c3ccccc3)C(=O)C1C(c1ccccc1)N1CCCN12` (centres undefined), which inhibition is on record?
A: -2.7% (inactive)

Q: Which inhibition does the source give for `CCN1CCN(C(=O)/C=C\C(=O)O)CC1` here?
A: -3% (inactive)

Q: For `CC(C)C[C@@H]1Cc2[nH][nH]c(=O)c2[C@H](CCc2ccccc2)O1`, which inhibition is on record?
A: -59.6% (inactive)

Q: `Cc1ccc(C2=NN(C(=O)COc3ncnc4ccccc34)C(c3ccco3)C2)cc1` (centres undefined) was tested. Which inhibition did it give?
A: 8.9% (inactive)

Q: With `CCN(CC)CCNC(=O)c1ccc(NS(=O)(=O)c2ccc3c(c2)OCCO3)cc1` as the compound, how does the inhibition read?
A: -4.3% (inactive)

Q: How did the inhibition turn out when `COc1ccc(S(=O)(=O)Nc2ccc(F)cc2)c(C)c1C` was run?
A: 1.1% (inactive)

Q: With `CC(=O)c1cnc(-c2ccccc2)s1` as the compound, how does the inhibition read?
A: -1.4% (inactive)

Q: How did the inhibition turn out when `O=C(Nc1ccc(C2CC2(Cl)Cl)cc1)c1cccc([N+](=O)[O-])c1` (centres undefined) was run?
A: 90.9% (active)

Q: With `COc1cccc(NC(=O)C2c3cc(OC)c(OC)cc3C(=O)N(C)C2c2cccnc2)c1` (centres undefined) as the compound, how does the inhibition read?
A: -9.1% (inactive)

Q: How did the inhibition turn out when `Cc1cc(C)c(C2C3=C(Nc4c2c(C)nn4-c2ccccn2)c2ccccc2C3=O)c(C)c1` (centres undefined) was run?
A: 68.9% (active)

Q: With `O=C(Nc1ccc(C(F)(F)F)cc1)c1cccc(-n2cnnn2)c1` as the compound, how does the inhibition read?
A: 64.5% (active)

Q: How did the inhibition turn out when `O=C(Nc1ccccc1)c1ccc2nsnc2c1` was run?
A: -6.4% (inactive)

Q: How did the inhibition turn out when `COc1cccc(-c2sc3ccc(OC)cc3c2-c2ccc(OCCN3CCCCC3)cc2)c1` was run?
A: 15.5% (inactive)

Q: How did the inhibition turn out when `CCCCCCCCCCCCN1[C@@H](CC(C)=O)c2cc(F)cc(F)c2S1(=O)=O` was run?
A: 57.7% (active)

Q: For `O=C(CC(c1ccccc1)c1ccccc1)NCC(O)c1ccc([N+](=O)[O-])cc1` (centres undefined), which inhibition is on record?
A: 50.4% (active)

Q: How did the inhibition turn out when `COc1cc(-c2n[nH]c(=S)n2Cc2ccccc2)cc(OC)c1OC` was run?
A: -3.4% (inactive)

Q: Which inhibition does the source give for `O=c1oc(-c2ccco2)nc2sc3c(c12)CCCCC3` here?
A: 59.2% (active)

Q: For `CC(=O)c1sc(N)nc1C`, which inhibition is on record?
A: -11.2% (inactive) and -7.8% (inactive)

Q: `CCN1CCCC1CNC(=O)c1ccc2c(c1)NC(=O)/C(=C\c1ccccc1F)S2` (centres undefined) was tested. Which inhibition did it give?
A: -6.6% (inactive)

Q: How did the inhibition turn out when `Cc1cccc(CS(=O)(=O)c2ncc(Cl)c(C(=O)Nc3ccc(F)cc3)n2)c1` was run?
A: 56.5% (active)

Q: How did the inhibition turn out when `O=C(Cc1ccccc1)NNS(=O)(=O)c1ccc([N+](=O)[O-])cc1` was run?
A: 11.1% (inactive)

Q: Which inhibition does the source give for `O=C(CN1CCC(NC(=O)Nc2ccccc2)CC1)Nc1cccc([N+](=O)[O-])c1` here?
A: 1.8% (inactive)

Q: For `CSCCC(NC(=O)COc1ccccc1)C(=O)OCCOc1ccc(Br)cc1` (centres undefined), which inhibition is on record?
A: 21.8% (inactive)

Q: With `CC(C)(C)OC(=O)NCCCCCNC(=O)c1nc[nH]c1C(=O)NCc1ccccc1` as the compound, how does the inhibition read?
A: 8.2% (inactive)

Q: How did the inhibition turn out when `O=C(/C=C/c1cccc([N+](=O)[O-])c1)OCC(=O)N1CCOCC1` was run?
A: -3.4% (inactive)

Q: How did the inhibition turn out when `COc1ccc(C2CC(c3cccc(OC)c3)=NN2c2ccc(S(N)(=O)=O)cc2)cc1` (centres undefined) was run?
A: 18.6% (inactive)

Q: For `CCOC(=O)CSc1nc(C)c(Oc2ccc(Cl)cc2Cl)c(=O)[nH]1`, which inhibition is on record?
A: -5.3% (inactive)

Q: `CCOC(=O)Nc1ccc(S(=O)(=O)N(C)C(C)C)cc1` was tested. Which inhibition did it give?
A: -3.7% (inactive)

Q: How did the inhibition turn out when `O=C(Nc1ccccc1)c1nnsc1S(=O)(=O)c1ccc(Cl)cc1` was run?
A: 69.7% (active)

Q: Which inhibition does the source give for `Cc1cc([N+](=O)[O-])nn1Cc1ccc(F)cc1` here?
A: -0.9% (inactive)

Q: Which inhibition does the source give for `CCCSc1ccc([C@H]2N[C@@](Cc3ccccc3)(C(=O)OC)[C@H]3C(=O)N(C)C(=O)[C@@H]23)cc1` here?
A: 17.3% (inactive)

Q: `CC(=O)c1ccc(S(=O)(=O)N2CCC3(CC2)OCCO3)cc1` was tested. Which inhibition did it give?
A: -3.8% (inactive)

Q: Which inhibition does the source give for `CC(C)c1ccc(-c2noc(C3CCCN(S(C)(=O)=O)C3)n2)cc1` (centres undefined) here?
A: 16.9% (inactive)

Q: With `O=C(Cc1ccc(Cl)c(Cl)c1)Nc1ccc(SC(F)F)cc1` as the compound, how does the inhibition read?
A: 66.1% (active)

Q: How did the inhibition turn out when `COC(=O)CCCCC1=CCC2C(=O)C=C(O)C2C1` (centres undefined) was run?
A: -0.8% (inactive)

Q: How did the inhibition turn out when `CN(C)c1ccc(/C=C/C(=O)c2ccc(C(C)(C)C)cc2)cc1[N+](=O)[O-]` was run?
A: 74.2% (active)

Q: With `Cc1ccc(Nc2cc(C)nc3c(C)ccc([N+](=O)[O-])c23)cc1` as the compound, how does the inhibition read?
A: 25% (inactive)

Q: With `CCOc1c(N2CCCCC2)c(=O)c1=O` as the compound, how does the inhibition read?
A: -8% (inactive)
